Measured values taken from PubChem BioAssay AID1159580 (chemical genetic matrix, 2015).
Values joined by “and” are separate entries in the source; they are usually repeats but may differ in a detail not shown here. Equal values may be shown once. About 2,000 (36%) of roughly 5,500 compounds were called active. Another 18% or so got no clear call; they are omitted. Rule as the data show it: active = normalized growth mostly below about 0.91 (no sharp cut-off); inconclusive = no clear call, values can overlap the other calls; inactive = mostly above about 0.92. This is one part of the list.

Experiment: chemical genetic growth profiling, strain panel (AID 1159580);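 also: tested at 20 µM; growth read once vehicle control cultures reached saturation at 30 °C; 1 = growth at the plate median or of vehicle wells; lower values mean less growth of the strain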
Settings: S. cerevisiae deletion strains, growth OD

Measured: normalized growth

CC(COc1ccccc1)N(CCCl)Cc1ccccc1 (stereo not given)
active: locus YCL011C, strain gbp2, hits give low values 0.895
inactive: locus YAL013W, strain DEP1, hits give low values 1.01 | locus YAL021C, strain ccr4, hits give low values 0.96 | locus YAL026C, strain drs2, hits give low values 0.936 | locus YAL030W, strain snc1, hits give low values 0.974 | locus YAL040C, strain CLN3, hits give low values 1.09 | locus YBL061C, strain skt5, hits give low values 0.978 | locus YBR009C, strain hhf1, hits give low values 0.99 | locus YBR021W, strain FUR4, hits give low values 1.02 | locus YBR023C, strain chs3, hits give low values 0.97 | locus YBR171W, strain sec66, hits give low values 0.984 | locus YBR229C, strain ROT2, hits give low values 1 | locus YBR231C, strain swc5, hits give low values 1.01 | locus YBR279W, strain paf1, hits give low values 0.961 | locus YCL016C, strain dcc1, hits give low values 0.947 | locus YCL029C, strain bik1, hits give low values 1.03 | locus YCL061C, strain MRC1 (second series), hits give low values 0.956 | locus YCL061C, strain MRC1, hits give low values 0.964 | locus YCL069W, strain vba3, hits give low values 0.995 | locus YCR088W, strain abp1, hits give low values 0.986 | locus YDL005C, strain med2, hits give low values 0.972 | locus YDL035C, strain GPR1, hits give low values 0.997 | locus YDL040C, strain nat1, hits give low values 0.983 | locus YDL074C, strain BRE1, hits give low values 1.02 | locus YDL101C, strain DUN1, hits give low values 1.01 | locus YDL134C, strain PPH21, hits give low values 1.01 | locus YDL185W, strain tfp1, hits give low values 1.01 | locus YDL192W, strain arf1, hits give low values 1.01 | locus YDR001C, strain nth1, hits give low values 0.985 | locus YDR069C, strain doa4, hits give low values 0.965 | locus YDR101C, strain arx1, hits give low values 1.01 | locus YDR137W, strain rgp1, hits give low values 0.853 | locus YDR150W, strain NUM1, hits give low values 1.01 and 0.963 | locus YDR159W, strain sac3, hits give low values 0.978 | locus YDR162C, strain NBP2, hits give low values 0.998 | locus YDR195W, strain ref2 1.03 | locus YDR297W, strain sur2, hits give low values 0.995 | locus YDR318W, strain mcm21, hits give low values 1.01 | locus YDR334W, strain swr1, hits give low values 0.969 | locus YDR335W, strain msn5, hits give low values 0.974 | locus YDR363W, strain ESC2, hits give low values 0.905 | locus YDR388W, hits give low values 1.02 | locus YDR392W, strain spt3, hits give low values 0.742 | locus YDR502C, strain sam2, hits give low values 0.999 | locus YEL003W, strain gim4, hits give low values 0.991 | locus YEL037C, strain rad23, hits give low values 0.978 | locus YEL061C, strain CIN8 (second series), hits give low values 0.971 | locus YEL061C, strain CIN8, hits give low values 1.01 | locus YER002W, strain NOP16, hits give low values 1.02 | locus YER015W, strain faa2, hits give low values 0.993 | locus YER016W, strain bim1, hits give low values 0.983 | locus YER110C, hits give low values 1.01 | locus YER111C, strain swi4, hits give low values 0.995 | locus YER155C, strain BEM2 (second series), hits give low values 0.994 | locus YER155C, strain BEM2, hits give low values 1.01 | locus YER167W, strain BCK2, hits give low values 0.991 | locus YFR010W, strain ubp6, hits give low values 0.986 | locus YGL078C, strain dbp3, hits give low values 1.01 | locus YGL086W, strain mad1, hits give low values 0.986 | locus YGL167C, strain pmr1, hits give low values 1 | locus YGL173C, strain kem1, hits give low values 1.01 | locus YGL227W, strain vid30, hits give low values 0.973 | locus YGL240W, strain doc1, hits give low values 1 | locus YGL248W, strain PDE1, hits give low values 1.01 | locus YGL253W, strain hxk2, hits give low values 0.921 | locus YGR078C, strain PAC10, hits give low values 1.01 | locus YGR135W, strain pre9, hits give low values 1.01 | locus YGR229C, strain SMI1, hits give low values 0.999 | locus YGR252W, strain gcn5, hits give low values 0.957 | locus YHR013C, strain ard1, hits give low values 0.924 | locus YHR027C, strain rpn1, hits give low values 0.991 | locus YHR030C, strain SLT2, hits give low values 1.01 and 0.986 | locus YHR079C, strain IRE1 (second series), hits give low values 1.02 | locus YHR079C, strain IRE1, hits give low values 0.964 | locus YHR094C, strain hxt1, hits give low values 1.02 | locus YHR129C, strain ARP1, hits give low values 1.01 | locus YHR142W, strain chs7, hits give low values 0.938 | locus YHR200W, strain rpn10, hits give low values 1.01 | locus YIL066C, strain RNR3, hits give low values 1.01 | locus YIL073C, strain SPO22, hits give low values 1.05 | locus YIL125W, strain kgd1, hits give low values 1.01 | locus YIR030C, strain dcg1, hits give low values 1.02 | locus YJL092W, strain hpr5, hits give low values 0.963 | locus YJL095W, strain BCK1 (second series), hits give low values 0.958 | locus YJL095W, strain BCK1, hits give low values 1 and 0.997 | locus YJL115W, strain asf1, hits give low values 0.947 | locus YJL129C, strain trk1, hits give low values 0.956 | locus YJL134W, strain LCB3, hits give low values 1 | locus YJL154C, strain vps35, hits give low values 0.982 | locus YJL164C, strain tpk1, hits give low values 0.961 | locus YJL166W, strain qcr8, hits give low values 0.974 | locus YJL168C, strain set2, hits give low values 1.01 | locus YJL187C, strain SWE1 (second series), hits give low values 1.03 | locus YJR043C, strain POL32, hits give low values 1.02 | locus YJR066W, strain TOR1, hits give low values 0.925
